Compounds with a hit are over-represented: about 12% of the library has one in this group of screens.
Pf growth 48h – P. falciparum growth inhibition at 48 hours (one generation). hit rate 5.9% among 310,000. Potency, µM (top dose mostly 28.7 µM), for the others: at the top dose activity change, negative = inhibition, actives largely listed as inhibitors. P. falciparum luciferase growth in erythrocytes, 48 h; further: on the % scale 0 is the no-effect control and ±100 the full control effect
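Erythrocytes infected with P. falciparum carrying an integrated firefly luciferase reporter (2% hematocrit, 0.1% parasitemia final) were exposed to compounds in RPMI 1640 with 0.5% Albumax at 37 C, 5% CO2. Growth inhibition was scored as reduced luminescence.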
Pf growth 96h – P. falciparum growth inhibition at 96 hour, primary screen for plastid delayed-death inhibitors | Potency, µM (doses to about 28.7 µM), without a hit: at the top dose activity change, negative = inhibition, usual class: inhibitors | hit rate 6.9% among 320,000 | P. falciparum luciferase reporter growth, 96 h | AID 504834; further: on the % scale 0 is the no-effect control and ±100 the full control effect
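Luminescence readout: decreased luciferase signal marks inhibited growth of reporter-expressing P. falciparum in infected red cells (2% hematocrit, 0.05% parasitemia final), exposed to compound two generations (96 h, 37 C, 5% CO2).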
AMA1 RON2 block – inhibitors of Plasmodium falciparum AMA1-RON2 interaction; AlphaScreen AMA1-biotinylated RON2 peptide binding; Potency, µM (series often up to 58.2 µM), for the others: at the top dose activity change, negative = inhibition, hits mostly inhibitors; hit rate 0.2% among 360,000;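 further: 0% = vehicle wells and -100% = peptide control; nearly all actives have a fitted effect of over 45% in size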
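AMA1 (3D7) with his tag at 25 nM final met compounds first, then biotinylated RON2 peptide at 25 nM; detection used donor plus acceptor beads, 10 µg/mL apiece, read by AlphaScreen after 30 min at room temperature.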
SARS PLP yeast – inhibitors of SARS-CoV papain-like protease in yeast; S. cerevisiae expressing SARS-CoV PLpro, growth rescue; Potency, µM (highest dose often 32.9 µM), for inactives: top-dose activity, positive = growth rescue, usual class: activators; hit rate 0.19% among 330,000; AID 485353; calls by dose curve; further: 0% is about no effect; nearly all actives have a fitted effect of over 55% in size
HCV inh – inhibitors of hepatitis C virus infection; Huh7.5.1 HCVcc-Cre infection, luciferase reporter, 44 h; hit rate 3.4% among 340,000; Potency, µM (top dose mostly 41.8 µM), for the others: at the highest dose activity change, negative = inhibition, usual class: inhibitors; further: on the % scale 0 is the no-effect control and ±100 the full control effect
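1,000 cells/well; 4 h culture; + compound; + HCVcc-Cre (~0.5 moi); 44 h; luciferase substrate, RT 15 min; read 15 sec.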
NS1 function inh – influenza NS1 inhibition | Potency, µM (highest dose often 46.1 µM), without a hit: top-dose activity, positive = more growth | hit rate 0.4% among 270,000; calls by dose curve; further: actives are rising curves; nearly all actives have a fitted effect of over 50% in size
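A cell-based growth assay was used: compounds that relieve NS1-induced slow growth of budding yeast raise OD600. Assay medium was yeast nitrogen base with ammonium sulphate and -URA supplement, pH 6.0, with 2% galactose.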
Numbers without * were called inactive; ? = inconclusive; · = not tested or not shown; [ ] = dose if it differs, or a comment. Unless noted, the call rests on the fitted dose curve; in most records, active means well fitted curve in the direction sought with a large enough effect; inconclusive means small, poorly fitted or top-dose-only effect, or another doubt; inactive means no such curve, though single readings can be large; an effect the other way counts as inactive or inconclusive. Potency means the concentration at half of the fitted maximal effect.

SMILES	Pf growth 48h	Pf growth 96h	AMA1 RON2 block	SARS PLP yeast	HCV inh	NS1 function inh
Cc1c(Cl)cccc1Nc1ncccc1C(=O)OCC(O)CO (centres undefined)	15%	47%	·	3%	·	4%
CCOc1ccc(-c2nnc3sc(-c4ccccc4OC)nn23)cc1	·	·	-5%	·	10%	·
O=C(COc1ccccc1)Nc1ccc(-c2ccc(N3CCOCC3)nn2)cc1	?	?	-8%	0%	2%	·
CCN(CC)CCN1C(=O)C(=O)/C(=C(/O)c2ccc(OC(C)C)cc2)C1c1cccs1 (centres undefined)	88%	71%	1%	0%	22%	0%
O=c1cc(-c2ccccc2)nc2nc[nH]n12	·	0.29µM*	-9%	2%	14%	0%
CC(C)(C)[C@H]1COC(=O)CCCC/C=C\C[C@H](CC(=O)NCCO)C(=O)N1	·	·	4%	6%	-6%	·
COc1ccc(N2CCN(C(=O)CN(c3ccc(OC)cc3)S(=O)(=O)c3ccccc3)CC2)cc1	12µM*	-8%	?	-1%	?	28%
Cn1cccc1Cc1nnc(SCC(=O)Nc2ccc(F)cc2)n1CCc1ccccc1	?	?	6%	8%	?	?
CN1CCN(c2ccccc2NC(=O)c2ccc(F)cc2)CC1	?	?	-21%	0%	-7%	-3%
Cc1nc(NC(=O)c2ccccc2)sc1-c1csc(NCc2ccco2)n1	5.9µM*	?	-4%	-4%	?	?
COc1cc(/C=C(\NC(=O)c2cc(OC)c(OC)c(OC)c2)C(=O)NC(C(=O)O)c2ccccc2)cc(OC)c1OC (centres undefined)	0%	13µM*	-16%	5%	11%	28%
COC(=O)C1=C(c2cccc(OCc3ccccc3)c2)C[C@@H]2CC[C@H]1N2C(=O)NCc1ccc([N+](=O)[O-])cc1	12µM*	?	-11%	0%	?	·
Cc1ccc(NC(=O)CSc2nc3ccccc3c(=O)n2CCCN2CCCCC2)cc1C	12µM*	-20%	-4%	-4%	14µM*	3%
COc1ccccc1/C=C1/C(=N/O)C2CCN1CC2	12µM*	-4%	-1%	7%	-5%	11%
CCc1ccc(CN(C)Cc2nc(-c3cccc(Cl)c3)no2)nc1	11%	?	17%	3%	8%	-12%
c1ccc(-c2csc(=Nc3cccnc3)n2CC2CCCO2)cc1 (centres undefined)	?	?	?	-1%	2%	-7%
CCCN(C(=O)CCl)C1=CCCCC1	?	-37%	-3%	1%	13µM*	·
CCCCN1CCc2c1nc1ccc(Br)cc1c2N	·	1.7µM*	3%	0%	?	-7%
CCOc1ccccc1CN1CCC(n2nccc2NC(=O)C2CCCC2)CC1	12µM*	-11%	-3%	4%	?	19%
COCCN(C(=O)CSc1nnc(-c2cccc(OC)c2)n1C)c1c(N)n(Cc2ccccc2)c(=O)[nH]c1=O	19%	-4%	·	0%	·	·
CC12CCC(O)CC1CCC1C2CCC2(C)C(C3=CC(=O)OC3)C(O)CC12O (centres undefined)	·	·	-7%	·	?	·
CCCN(CC1CC1)CC(O)c1ccccc1 (centres undefined)	15µM*	13µM*	-11%	-2%	7%	6%
CCN(CC)C(=O)CSc1nc2c(sc(=S)n2Cc2ccco2)c(=O)n1-c1ccccc1	?	7.4µM*	-4%	-1%	-25%	24%
COc1ccccc1C(=O)Nc1nc(C)cc(C)n1	·	·	-12%	·	13%	·
O=C(NCC1CCCO1)c1sc(=S)n2c1[nH]c(=O)c1ccc(C(=O)N3CCCCC3)cc12 (centres undefined)	10µM*	?	7%	-6%	14%	22%
SMILES	Pf growth 48h	Pf growth 96h	AMA1 RON2 block	SARS PLP yeast	HCV inh	NS1 function inh
COc1ccc(OC)c(CN2C(=O)CN(S(C)(=O)=O)CC2(C)C(=O)NC(C)C)c1 (centres undefined)	·	·	10%	·	·	·
COCCn1c(-c2ccccc2)csc1=Nc1cccnc1	?	?	-8%	-9%	8.9µM*	·
CCO[C@@H]1OC(C(=O)NCc2ccccc2)=C[C@H](c2csc3ccccc23)[C@H]1CCCO	?	10µM*	6%	0%	?	4%
COC(=O)C1=C(c2cccc(OCc3ccccc3)c2)C[C@@H]2CC[C@H]1N2C(=O)NCc1ccccc1	13µM*	?	6%	4%	?	·
Cc1ccc(NC(=S)N(CCN(C)C)Cc2cc3cc(C)cc(C)c3[nH]c2=O)cc1	?	22%	22%	-7%	?	7%
NS(=O)(=O)c1ccc(N/N=C/c2cn(-c3ccccc3)nc2-c2cccs2)c([N+](=O)[O-])c1	1.5µM*	3.3µM*	-25%	1%	11µM*	13%
CCOC(=O)C(C)n1nc(/C=C/c2ccc(OC)cc2)ccc1=O (centres undefined)	?	9.3µM*	19%	-8%	3%	·
O=C(Nc1ccccc1N1CCCC1)c1cccc(F)c1	9%	-7%	-3%	1%	-8%	-18%
Cc1cc(C)nc(NS(=O)(=O)c2ccc(NC(=O)c3ccc(O)cc3O)cc2)n1	46%	?	0%	2%	28%	6%
CCn1nc(C(=O)Nc2nc3ccc(C)cc3s2)c2ccccc2c1=O	19%	·	3%	-2%	32µM*	8%
COc1cccc(Nc2nc(-c3sc(NC(=O)c4ccccc4)nc3C)cs2)c1	5.2µM*	4.1µM*	8%	-2%	-19%	2%
CC(NC(=O)CCCc1ccccc1)c1ccncc1 (centres undefined)	-49%	77%	6%	-5%	19%	1%
CCC1(C)Cc2ccccc2-c2nc(NCCCO)n(-c3ccccc3)c(=O)c21 (centres undefined)	·	10µM*	5%	5%	?	9%
CCOc1ccc(C(Nc2cccnc2)c2cc(Cl)c3cccnc3c2O)cc1 (centres undefined)	?	?	6%	-6%	?	13%
COc1ccccc1-c1nnc2sc(COc3ccc(F)cc3)nn12	1.5µM*	18%	16%	-9%	-6%	-113%
